# Assay results as given in PubChem BioAssay.
# Calls of active or inactive are those of the source.
# Assays:
# Albumin (Bos taurus) = Albumin (Bos taurus) (UniProt P02769); assay: bovine serum albumin binders on microarray, profiling panel, artefact control for SMM control protein annotation, biochemical, small-molecule microarray, Alexa647 label, 635/667 nm fluorescence (AID 1118); conditions: BSA-A647 binding, fluorescence 635 nm, higher = more signal;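 also: score merges 667 nm emission intensity and signal-to-noise per printed compound spot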
# [1] = small-molecule microarray binders of probe aXIP, primary screen, biochemical, NeuroSMM set, 635/667 nm fluorescence (AID 1119); conditions: higher = more signal, called active from +8 up or from −8 down;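 also: probe is the protein aXip251-270 applied at 1 µg/mL to compound-printed slides; binding of probe to printed compounds measured as 667 nm fluorescence plus signal to noise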
# [2] = small-molecule binders of probe aNOTCH3, primary screen, biochemical, small-molecule microarray, 635/667 nm fluorescence (AID 1120); conditions: higher = more signal;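 also: probe is a biotin-tagged antibody raised against NOTCH3 rather than NOTCH3 protein; score merges spot fluorescence near 667 nm with spot signal to noise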
# [3] = small-molecule binders of probe aNOTCH2, primary screen, biochemical, small-molecule microarray, 635/667 nm fluorescence (AID 1121); conditions: higher = more signal;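 also: score merges feature fluorescence read at 667 nm with its signal to noise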
# [4] = biological target: Carbonic anhydrase 2 (Homo sapiens) (UniProt P00918); assay: CAII small-molecule binders, profiling panel, biochemical, small-molecule microarray, Alexa647-labelled CAII (AID 1122); conditions: CAII-A647 binding fluorescence, higher = more signal
# [5] = COS7 lysate on small-molecule microarray, probe aHis, 635 nm (AID 1123); conditions: COS7 cell lysate, fluorescence, higher = more signal;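 also: z-score combines 667nm fluorescence intensity with signal-to-noise per printed compound spot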
# [6] = compound binding in COS7 lysate, probe aLAP1, primary screen, cell lysate, small-molecule microarray (AID 1124); conditions: probe aLAP1, fluorescence, higher = more signal;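 also: lysate comes from COS7 cells expressing LAP1 and is applied at 0.3 µg/mL; score merges spot fluorescence near 667 nm with signal-to-noise over triplicate slides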
# Sam68 (KHDRBS1) = assay: Sam68 small-molecule binders, primary screen, biochemical, small-molecule microarray, 635 nm fluorescence (AID 1125); conditions: small-molecule microarray binding, higher = more signal;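 also: score merges 667 nm channel intensity with signal to noise over triplicate slides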
# [7] = test system: Chordin-like protein 2 (CHRDL2); assay: CHRDL2 small-molecule binders, primary screen, biochemical, small-molecule microarray, 635 nm fluorescence (AID 1126); conditions: small-molecule microarray binding, fluorescence 635 nm; higher = more signal;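 also: printed compound slides probed with Chrdl2 protein at 4 µg/mL for 1 h at 4 C; score merges 667 nm emission intensity with signal to noise over three replicate slides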
# [8] = biological target: Concanavalin-A (Canavalia ensiformis) (UniProt P02866); assay: ConA small-molecule binders, primary screen, artefact control for SMM control protein annotation, biochemical, small-molecule microarray, Alexa647 label, 635 nm (AID 1127); conditions: ConA-A647 binding fluorescence, higher = more signal;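 also: z combines 667 nm emission intensity with signal-to-noise across three replicate slides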
# [9] = anti-His antibody binders, primary screen, artefact control for SMM control protein annotation, biochemical, small-molecule microarray, 635 nm fluorescence (AID 1128); conditions: anti-His Alexa647 antibody binding, higher = more signal;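 also: score merges feature fluorescence with signal-to-noise for each printed compound spot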
# [10] = test system: Human papillomavirus type 1a E7 protein (residues 1-88); assay: HPV1a E7 small-molecule binders, primary screen, biochemical, small-molecule microarray, residues 1-88, 635 nm (AID 1129); conditions: small-molecule microarray binding, fluorescence 635 nm; higher = more signal
# [11] = biological target: Focal adhesion kinase 1 (Homo sapiens) (UniProt Q05397); assay: small-molecule microarray binders of FAK, primary screen, biochemical, 635/667 nm fluorescence, BSA, DTT (AID 1130); conditions: PTK2 binding, 635 nm fluorescence, higher = more signal;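 also: composite of spot emission at 667 nm and signal to noise over triplicate slides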
# [12] = test system: Fibrinogen (Alexa647-labelled); assay: fibrinogen binders on compound microarrays, profiling panel, artefact control for SMM control-protein annotation, biochemical, small-molecule microarray, 635/667 nm fluorescence (AID 1131); conditions: fibrinogen-A647 binding fluorescence, higher = more signal;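 also: z-score merges 667 nm fluorescence with per-spot signal-to-noise over triplicate slides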
# [13] = biological target: Follistatin (Homo sapiens) (UniProt P19883); assay: follistatin binders on small-molecule microarrays, primary screen, biochemical, small-molecule microarray, 635/667 nm fluorescence (AID 1132); conditions: FST binding, 635 nm fluorescence, higher = more signal
# [14] = biological target: Fibroblast growth factor 2 (Homo sapiens) (UniProt P09038); assay: FGF2 binders on small-molecule microarrays, primary screen, biochemical, small-molecule microarray, 635/667 nm fluorescence (AID 1133); conditions: small-molecule microarray binding, FGF2, fluorescence 635/667; higher = more signal
# [15] = mitochondrial membrane potential change in A549 cells, profiling panel, cell-based, JC-1 fluorescence, basal, 24 h, 100 nL (AID 1138); conditions: higher = more signal;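 also: A549 lung adenocarcinoma cells under basal conditions with no added stimulus; test concentration not given here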
# Lefty1 = Lefty1 binders on small-molecule microarrays, primary screen, biochemical, small-molecule microarray, 635/667 nm fluorescence (AID 1139); conditions: small-molecule microarray binding, fluorescence 635/667; higher = more signal
# [16] = test system: wheat germ agglutinin (Triticum aestivum), Alexa647-labelled; assay: wheat germ agglutinin binders on compound microarrays, profiling panel, artefact control for SMM control-protein annotation, biochemical, small-molecule microarray, 635/667 nm fluorescence (AID 1140); conditions: WGA-A647 binding, 635 nm fluorescence, higher = more signal;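 also: score merges 667 nm feature emission with signal to noise over triplicate slides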
# [17] = biological target: Luciferin 4-monooxygenase (Photinus pyralis) (UniProt P08659); assay: firefly luciferase enzyme inhibitors, primary screen, biochemical, luminescence, purified enzyme, 2006 set (AID 1141); conditions: SteadyGlo luminescence, 30 min, higher = more signal, called active from +8 up or from −8 down;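 also: cell-free assay with purified firefly luciferase at 100 ng per well in PBS; test concentration not given here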
# Luciferin 4-monooxygenase (Photinus pyralis), sequence (P08659 whole entry, looked up): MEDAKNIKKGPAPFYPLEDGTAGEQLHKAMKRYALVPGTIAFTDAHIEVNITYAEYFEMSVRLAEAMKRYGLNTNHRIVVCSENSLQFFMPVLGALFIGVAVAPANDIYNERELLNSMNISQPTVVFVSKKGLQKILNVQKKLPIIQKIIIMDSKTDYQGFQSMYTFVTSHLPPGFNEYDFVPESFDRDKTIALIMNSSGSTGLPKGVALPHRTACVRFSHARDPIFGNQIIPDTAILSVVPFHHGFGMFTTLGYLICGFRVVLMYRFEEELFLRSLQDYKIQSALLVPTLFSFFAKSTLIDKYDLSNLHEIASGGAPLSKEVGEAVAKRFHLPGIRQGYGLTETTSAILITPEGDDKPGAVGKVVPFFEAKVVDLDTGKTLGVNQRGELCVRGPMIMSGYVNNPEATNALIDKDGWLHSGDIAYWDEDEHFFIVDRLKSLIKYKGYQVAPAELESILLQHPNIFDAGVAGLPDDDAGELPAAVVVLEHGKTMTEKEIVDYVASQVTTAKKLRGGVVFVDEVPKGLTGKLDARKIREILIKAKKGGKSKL
# Albumin (Bos taurus), sequence (P02769 whole entry, looked up): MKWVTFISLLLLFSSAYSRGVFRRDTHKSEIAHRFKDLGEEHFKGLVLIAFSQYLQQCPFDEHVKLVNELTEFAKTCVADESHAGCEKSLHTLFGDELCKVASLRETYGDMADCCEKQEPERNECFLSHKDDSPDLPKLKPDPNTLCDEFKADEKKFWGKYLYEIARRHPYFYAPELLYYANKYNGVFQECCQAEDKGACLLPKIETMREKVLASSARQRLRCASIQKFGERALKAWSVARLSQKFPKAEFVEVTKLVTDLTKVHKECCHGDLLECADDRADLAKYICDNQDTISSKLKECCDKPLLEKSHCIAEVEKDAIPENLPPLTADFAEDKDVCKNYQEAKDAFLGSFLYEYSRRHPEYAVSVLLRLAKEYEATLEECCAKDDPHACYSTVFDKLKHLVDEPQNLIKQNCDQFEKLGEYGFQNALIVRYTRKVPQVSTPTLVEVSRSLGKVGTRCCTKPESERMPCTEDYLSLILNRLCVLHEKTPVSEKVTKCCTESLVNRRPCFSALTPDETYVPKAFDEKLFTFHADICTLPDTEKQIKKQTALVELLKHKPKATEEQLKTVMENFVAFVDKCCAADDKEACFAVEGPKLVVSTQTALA
# Fibroblast growth factor 2 (Homo sapiens), sequence (P09038 whole entry, looked up): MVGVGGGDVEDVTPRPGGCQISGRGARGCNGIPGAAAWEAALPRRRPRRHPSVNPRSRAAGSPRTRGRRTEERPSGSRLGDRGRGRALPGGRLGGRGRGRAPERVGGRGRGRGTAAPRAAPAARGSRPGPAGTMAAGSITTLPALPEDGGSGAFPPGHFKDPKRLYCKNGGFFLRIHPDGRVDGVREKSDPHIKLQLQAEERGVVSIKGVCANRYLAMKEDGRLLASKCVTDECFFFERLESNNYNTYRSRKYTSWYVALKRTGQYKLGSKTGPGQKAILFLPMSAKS
# Follistatin (Homo sapiens), sequence (P19883 whole entry, looked up): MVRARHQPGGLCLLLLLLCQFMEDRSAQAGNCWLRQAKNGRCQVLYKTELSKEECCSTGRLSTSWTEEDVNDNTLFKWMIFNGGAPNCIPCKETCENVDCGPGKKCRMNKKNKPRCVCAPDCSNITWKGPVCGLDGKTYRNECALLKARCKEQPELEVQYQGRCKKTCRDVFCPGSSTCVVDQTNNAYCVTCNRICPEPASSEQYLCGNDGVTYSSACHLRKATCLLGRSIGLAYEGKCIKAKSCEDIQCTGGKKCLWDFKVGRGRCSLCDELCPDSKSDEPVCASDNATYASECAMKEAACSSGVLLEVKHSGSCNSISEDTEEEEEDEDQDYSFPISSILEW
# Focal adhesion kinase 1 (Homo sapiens), sequence (Q05397 whole entry, looked up): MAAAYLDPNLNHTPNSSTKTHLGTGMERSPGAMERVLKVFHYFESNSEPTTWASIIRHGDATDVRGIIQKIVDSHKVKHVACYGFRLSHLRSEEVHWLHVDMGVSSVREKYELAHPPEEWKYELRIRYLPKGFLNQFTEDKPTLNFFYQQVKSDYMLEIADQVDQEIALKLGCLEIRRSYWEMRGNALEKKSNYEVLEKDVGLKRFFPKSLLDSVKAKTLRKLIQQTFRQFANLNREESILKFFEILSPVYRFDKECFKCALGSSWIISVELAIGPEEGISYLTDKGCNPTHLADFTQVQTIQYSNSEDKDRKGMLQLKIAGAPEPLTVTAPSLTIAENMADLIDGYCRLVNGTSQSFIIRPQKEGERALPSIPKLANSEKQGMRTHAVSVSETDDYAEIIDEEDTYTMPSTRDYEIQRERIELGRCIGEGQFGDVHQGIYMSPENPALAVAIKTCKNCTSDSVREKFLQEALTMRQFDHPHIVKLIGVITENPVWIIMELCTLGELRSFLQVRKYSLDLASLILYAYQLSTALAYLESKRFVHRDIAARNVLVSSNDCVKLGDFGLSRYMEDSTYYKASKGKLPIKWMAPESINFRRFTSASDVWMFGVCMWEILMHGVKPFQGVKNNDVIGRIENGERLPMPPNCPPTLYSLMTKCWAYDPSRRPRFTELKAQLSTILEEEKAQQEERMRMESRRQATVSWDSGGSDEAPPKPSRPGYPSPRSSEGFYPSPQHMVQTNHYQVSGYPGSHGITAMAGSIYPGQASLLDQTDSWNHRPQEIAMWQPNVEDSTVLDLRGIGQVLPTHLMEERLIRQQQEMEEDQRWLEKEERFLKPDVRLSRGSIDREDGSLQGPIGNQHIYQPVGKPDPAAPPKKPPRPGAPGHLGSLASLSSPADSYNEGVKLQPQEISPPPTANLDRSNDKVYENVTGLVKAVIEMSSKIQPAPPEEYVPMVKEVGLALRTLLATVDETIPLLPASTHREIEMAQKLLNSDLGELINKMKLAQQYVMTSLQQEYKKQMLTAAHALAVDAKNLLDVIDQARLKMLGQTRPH
# Concanavalin-A (Canavalia ensiformis), sequence (P02866 whole entry, looked up): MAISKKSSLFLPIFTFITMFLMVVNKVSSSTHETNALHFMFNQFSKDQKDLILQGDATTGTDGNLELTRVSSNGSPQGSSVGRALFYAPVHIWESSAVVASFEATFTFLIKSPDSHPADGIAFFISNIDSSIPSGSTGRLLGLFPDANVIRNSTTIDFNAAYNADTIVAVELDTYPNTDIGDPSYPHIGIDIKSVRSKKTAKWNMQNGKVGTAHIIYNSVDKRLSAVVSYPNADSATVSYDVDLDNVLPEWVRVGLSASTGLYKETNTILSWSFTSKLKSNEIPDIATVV
SMILES,composite z-score (Albumin (Bos taurus)),composite Z-score [1],composite z-score [2],composite z-score [3],composite z-score [4],composite z-score [5],composite z-score [6],composite z-score (Sam68 (KHDRBS1)),composite z-score [7],composite z-score [8],composite z-score [9],composite z-score [10],composite z-score [11],composite z-score [12],composite z-score [13],composite z-score [14],z-score [15],composite z-score (Lefty1),composite z-score [16],z-score [17]
CCCC[C@@H](O)C1=C(C)C[C@H]2C(=O)N(C)C(=O)[C@H]2[C@H]1CO,0.799,0.475 (inactive),-0.132,-0.112,0.804,0.48,-0.198,0.705,-0.0576,0.0354,0.33,-0.196,0.116,0.173,0.186,0.41,1.52,0.776,1.12,-1.41 (inactive)
COC(=O)[C@@]1(CCC(=O)OC(C)(C)C)COC(c2ccc(OCCCO)cc2)=N1,-1.01,-0.378 (inactive),-0.239,-0.147,0.558,0.214,0.993,-0.724,-2.22,-1.8,-1.22,-1.66,-0.15,-2.51,-2.21,-1.64,-0.122,-2.55,-1.57,-1.4 (inactive)
C[N+](C)(C)CCCC[C@@H]1NC(=O)[C@H]2C[C@@H](C(=O)NCCCCCN)[C@@H](c3cccc(OCCO)c3)N2C1=O,0.913,0.268 (inactive),0.23,-0.0633,0.801,2.41,1.34,0.965,-0.0742,1.13,2.45,1.07,0.535,0.789,1.19,0.327,-0.102,0.17,1.1,-0.714 (inactive)
O=C(NC1CC1)[C@@H]1c2ccccc2C(=O)N(Cc2ccccc2C(F)(F)F)[C@H]1c1ccc(CO)cc1,0.289,2.36 (inactive),0.0194,-0.0173,0.676,2.26,0.234,1.35,0.102,1.08,0.911,1.1,0.829,0.428,0.928,0.86,2.04,0.159,0.527,-0.945 (inactive)
C=CCNC(=O)[C@H]1[C@@H]2C(=O)O[C@@H](c3ccccc3)[C@@H](c3ccccc3)N2[C@@H](c2ccc(OCCO)cc2)[C@]12C(=O)Nc1ccc(C#CCCO)cc12,0.321,0.512 (inactive),0.116,-0.13,0.394,1.86,0.725,1.14,0.089,0.783,-0.0886,1.11,0.418,0.61,1.3,0.327,0.187,0.909,1.06,-0.969 (inactive)
CC1CC/C=C\[C@H]2OC34C=CCN(C(C)C)C(=O)[C@H]3N(C(CO)C(C)C)C(=O)[C@@H]4C2C(=O)O1 (stereo not given in full),-0.314,-0.481 (inactive),-0.15,-0.125,0.831,0.669,-0.0978,-1.57,-1.36,-2.39,-1.64,-2,1,-1.9,-0.459,-0.294,1.01,-1.02,-2.12,-1.3 (inactive)
